Results from PubChem BioAssay (Tox21).
“And” between values parts separate entries of the source, which are not always exact repeats. Equal values may be shown once. Results filed as inconclusive are left out. A structure can be active in one record and inactive in another. The source made the active and inactive calls. Unless noted, calls follow the shape of the dose curve; as a rule, active = well fitted curve in the direction sought with a large enough effect in the repeat runs; inconclusive = weak or mixed curves; inactive = no such curve, though single readings can be large; an effect the other way counts as inactive or inconclusive.

Tests used:
[1] = qHTS assay to identify small molecule agonists of the RXR signaling pathway - cell viability counter screen (AID 1159529); also: nearly all actives have a fitted effect of over 50% in size; also: potency is read from the fitted curve at half-maximal effect
Procedure, shortened: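 HEK 293T RXRa-bla cells, 2% CS-FBS; 5 h settle; cpd 16 h 37 C, 5% CO2; CellTiter-Glo 30 min RT, luminescence. Tetraoctyl ammonium bromide as positive control.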

[2] = qHTS assay to identify small molecule antagonists of the retinoid acid receptor (RAR) signaling pathway - cell viability counter screen (AID 1159551); also: nearly all actives have a fitted effect of over 35% in size; also: potency is read from the fitted curve at half-maximal effect
Procedure, shortened: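 Cytotoxicity counter screen: ATP content quantified by CellTiter-Glo luminescence in C3RL4 cells treated 6 hr at 37 C with compound and retinol (1 uM final). Cells plated at 1,000/well and cultured overnight before dosing.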

[3] = qHTS assay to identify small molecule antagonists of the estrogen related receptor (ERR) signaling pathway from Tox21 library - cell viability counter screen (AID 1224834); also: nearly all actives have a fitted effect of over 30% in size; also: potency is read from the fitted curve at half-maximal effect
Procedure, shortened: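 CellTiter-Fluor fluorescence, read after 30 min at 37 C, measures viability of ERR cells. Cells plated at 2,000/well and incubated 6 h before pin-tool compound addition, then exposed 17.5 hours at 37 C.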

[4] = molecular target: Luciferin 4-monooxygenase (Photinus pyralis) (UniProt P08659); assay: qHTS assay to identify small molecule inhibitors of firefly luciferase (AID 1224835); also: nearly all actives have a fitted effect of over 25% in size; also: potency is read from the fitted curve at half-maximal effect
Procedure, shortened: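 Inhibition of purified Photinus luciferase is measured by luminescence. Substrate levels (D-luciferin, ATP) sit at their KM values. Each compound is tested in a concentration series.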

[5] = qHTS assay to identify small molecule agonists of the constitutive androstane receptor (CAR) signaling pathway - cell viability counter screen (AID 1224836); also: nearly all actives have a fitted effect of over 45% in size; also: potency is read from the fitted curve at half-maximal effect
Procedure, shortened: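 HepG2-CYP2B6-hCAR, 2500 cells/well, 4 h pre-incubation; cpd 15 conc + PK11195 0.75 uM final; 23 h, 37 C/5% CO2; CellTiter-Fluor, fluorescence.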

[6] = qHTS assay to identify small molecule antagonists of the constitutive androstane receptor (CAR) signaling pathway - cell viability counter screen (AID 1224837); also: nearly all actives have a fitted effect of over 45% in size; also: potency is read from the fitted curve at half-maximal effect
Procedure, shortened: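 Cytotoxicity counter-screen: CellTiter-Fluor fluorescence after 23 h compound exposure (15-point qHTS) in double-stable HepG2-CYP2B6-hCAR cells, with 50 nM CITCO added.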

[7] = qHTS assay to identify small molecule antagonists of the estrogen related receptor signaling pathway with the pleiotropic PPARgamma coactivator (PGC) from Tox21 10K library - cell viability counter screen (AID 1224840; active = well fitted cell-killing curve with a large enough effect in the repeat runs, not every such curve was filed as active; also: nearly all actives have a fitted effect of over 40% in size; also: potency is read from the fitted curve at half-maximal effect)
Procedure, shortened: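 Counter-screen for cytotoxicity: after 17.5 h compound exposure at 37 C, CellTiter-Fluor reagent added to PGC/ERR cells for 30 min and fluorescence read. Cells were seeded at 2,000 per well 6 h before dosing.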

[8] = qHTS assay to identify small molecule antagonists of the estrogen related receptor signaling pathway with the pleiotropic PPARgamma coactivator (PGC) from Tox21 10K library (AID 1224841; call rule not given here; also: actives are mostly falling curves and most rising ones were filed inactive; nearly all actives have a fitted effect of over 50% in size; also: potency is read from the fitted curve at half-maximal effect)
Procedure, shortened: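 Luminescence (One-Glo, 30 min at room temperature) after 18 h compound treatment at 37 C of PGC/ERR reporter cells plated at 2,000 cells/well and settled 6 h beforehand.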

[9] = qHTS assay to identify small molecule agonists of the estrogen related receptor signaling pathway with the pleiotropic PPARgamma coactivator (PGC) from Tox21 10K library (AID 1224842); also: nearly all actives have a fitted effect of over 15% in size; also: potency is read from the fitted curve at half-maximal effect
Procedure, shortened: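 Luminescence from One-Glo (30 min, room temperature) measured after PGC/ERR cells had 18 h at 37 C with pinned compound (23 nL in DMSO). Cells had been seeded at 2,000 per well and pre-incubated 6 h.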

[10] = qHTS assay to identify small molecule agonists of the retinoic acid receptor (RAR) signaling pathway (AID 1159553); also: potency is read from the fitted curve at half-maximal effect
Procedure, shortened: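 Luminescence was measured 30 min after luciferase reagent addition at room temperature. Before that, C3RL4 reporter cells (1,000 per well, plated overnight) were treated with compound for 6 hr at 37 C and 5% CO2.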

[11] = molecular target: Thyrotropin receptor (Homo sapiens) (UniProt P16473); assay: qHTS assay to identify small molecule agonists of the thyroid stimulating hormone receptor (TSHR) signaling pathway (AID 1224843; calls by dose curve; also: nearly all actives have a fitted effect of over 45% in size; also: potency is read from the fitted curve at half-maximal effect)
Procedure, shortened: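 Agonist activity read as cAMP rise via d2/cryptate HTRF competition, 1 h room-temperature detection, in HEK293 cells expressing TSHR. Fifteen-point titrations, each run in triplicate, with a 30 min room-temperature incubation beforehand.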

[12] = molecular target: Nuclear receptor subfamily 1 group I member 3 (Homo sapiens) (UniProt Q14994); assay: qHTS assay to identify small molecule antagonists of the constitutive androstane receptor (CAR) signaling pathway (AID 1224838);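 also: HepG2 cells stably expressing hCAR with CYP2B6 luciferase reporter stimulated by CITCO; nearly all actives have a fitted effect of over 40% in size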; also: potency is read from the fitted curve at half-maximal effect
Procedure, shortened: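 Antagonism measured as luciferase signal (ONE-Glo, 30 min, room temperature) in CAR-stimulated cells: HepG2-CYP2B6-hCAR double-stable line exposed 24 hr at 37 C to compound in a 15-point series plus 50 nM CITCO.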

[13] = molecular target: Nuclear receptor subfamily 1 group I member 3 (Homo sapiens) (UniProt Q14994); assay: qHTS assay to identify small molecule agonists of the constitutive androstane receptor (CAR) signaling pathway (AID 1224839); also: nearly all actives have a fitted effect of over 15% in size; also: potency is read from the fitted curve at half-maximal effect;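 as to activation: HepG2 cells stably carrying human CAR and a CYP2B6 luciferase reporter; series mostly up to about 92 µM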
Procedure, shortened: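 HepG2-CYP2B6-hCAR cells, 2500/well, 4 h pre-incubation; compounds 15 conc.; PK11195 0.75 uM final; 24 h, 37 C/5% CO2; ONE-Glo luciferase read.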

[14] = qHTS assay to identify small molecule antagonists of the retinoic acid receptor (RAR) signaling pathway (AID 1159552; also: nearly all actives have a fitted effect of over 50% in size; also: potency is read from the fitted curve at half-maximal effect)
Procedure, shortened: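 Cells of the C3RL4 line were seeded, incubated overnight, then dosed with compounds in DMSO followed immediately by retinol (1 uM final). Six hours later luciferase detection reagent went in; signal was measured after 30 min at RT.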

[15] = qHTS assay to identify small molecule antagonists of the estrogen related receptor (ERR) signaling pathway - cell viability counter screen (AID 1224818);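 also: series mostly up to about 46 µM; viability measured after 17.5 h of compound exposure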
Procedure, shortened: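 Cytotoxicity counter screen: fluorescence from CellTiter-Fluor, added after 17.5 h compound exposure at 37 C and read 30 min later. ERR cell line seeded at 2,000 cells/well, preincubated 6 h before dosing.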

[16] = qHTS assay to identify small molecule antagonists of the estrogen related receptor signaling pathway with the pleiotropic PPARgamma coactivator (PGC) cell viability counter screen (AID 1224822; also: series mostly up to about 46 µM)
Procedure, shortened: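 Viability counter-screen read by fluorescence intensity after 30 min with CellTiter-Fluor at 37 C; PGC/ERR reporter cells were exposed to compounds for 17.5 h at 37 C following a 6 h preincubation.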
% is scaled to controls: 0 for no effect and ±100 for the full control effect.

Chain of Luciferin 4-monooxygenase (Photinus pyralis) (P08659 whole entry, looked up): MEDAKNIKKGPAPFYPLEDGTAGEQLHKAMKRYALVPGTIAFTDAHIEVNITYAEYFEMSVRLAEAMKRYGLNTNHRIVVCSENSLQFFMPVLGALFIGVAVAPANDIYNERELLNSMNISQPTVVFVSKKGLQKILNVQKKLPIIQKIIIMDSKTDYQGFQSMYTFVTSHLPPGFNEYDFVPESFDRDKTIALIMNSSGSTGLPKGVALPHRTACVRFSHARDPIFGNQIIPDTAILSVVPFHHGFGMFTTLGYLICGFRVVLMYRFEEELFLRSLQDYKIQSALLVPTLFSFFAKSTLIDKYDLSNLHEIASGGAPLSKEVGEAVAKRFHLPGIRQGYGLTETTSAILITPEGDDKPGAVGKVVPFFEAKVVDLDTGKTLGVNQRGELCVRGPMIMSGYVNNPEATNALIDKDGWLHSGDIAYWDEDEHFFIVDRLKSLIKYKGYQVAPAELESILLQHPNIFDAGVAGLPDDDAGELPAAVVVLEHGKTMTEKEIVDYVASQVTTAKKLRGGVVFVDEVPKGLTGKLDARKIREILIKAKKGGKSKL
Chain of Nuclear receptor subfamily 1 group I member 3 (Homo sapiens) (Q14994 whole entry, looked up): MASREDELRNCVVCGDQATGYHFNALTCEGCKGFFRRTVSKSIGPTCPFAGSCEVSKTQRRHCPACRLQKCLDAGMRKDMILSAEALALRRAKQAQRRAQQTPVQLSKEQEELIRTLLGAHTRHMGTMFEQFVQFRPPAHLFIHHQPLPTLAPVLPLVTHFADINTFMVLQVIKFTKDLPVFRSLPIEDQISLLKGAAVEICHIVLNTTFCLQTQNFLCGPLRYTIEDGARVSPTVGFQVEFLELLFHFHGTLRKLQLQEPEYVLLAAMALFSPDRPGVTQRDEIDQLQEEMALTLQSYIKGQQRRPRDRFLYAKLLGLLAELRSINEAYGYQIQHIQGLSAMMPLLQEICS
Chain of Thyrotropin receptor (Homo sapiens) (P16473 whole entry, looked up): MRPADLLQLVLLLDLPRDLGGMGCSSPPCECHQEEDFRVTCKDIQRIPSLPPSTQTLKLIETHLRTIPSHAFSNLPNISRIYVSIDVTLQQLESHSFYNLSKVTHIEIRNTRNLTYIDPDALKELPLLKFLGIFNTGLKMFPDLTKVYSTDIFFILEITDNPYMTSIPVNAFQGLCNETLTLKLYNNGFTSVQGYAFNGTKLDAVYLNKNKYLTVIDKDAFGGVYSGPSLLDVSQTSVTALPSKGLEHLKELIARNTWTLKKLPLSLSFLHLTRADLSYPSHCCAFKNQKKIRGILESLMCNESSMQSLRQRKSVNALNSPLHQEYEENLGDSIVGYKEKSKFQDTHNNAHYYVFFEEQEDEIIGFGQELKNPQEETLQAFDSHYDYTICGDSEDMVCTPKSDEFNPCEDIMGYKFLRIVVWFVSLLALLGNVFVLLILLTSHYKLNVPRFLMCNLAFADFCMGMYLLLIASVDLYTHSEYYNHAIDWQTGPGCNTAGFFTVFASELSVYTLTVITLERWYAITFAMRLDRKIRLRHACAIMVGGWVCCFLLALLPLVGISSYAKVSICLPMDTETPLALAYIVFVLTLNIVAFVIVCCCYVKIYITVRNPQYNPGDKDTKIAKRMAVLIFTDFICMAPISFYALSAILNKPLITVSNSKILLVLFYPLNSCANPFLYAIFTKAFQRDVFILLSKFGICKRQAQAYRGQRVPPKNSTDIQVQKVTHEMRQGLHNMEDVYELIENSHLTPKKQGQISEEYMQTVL

CCC(C)c1cc(C(C)(C)C)cc(-n2nc3ccccc3n2)c1O (stereo not drawn)
inactive: Potency [1] | Potency [2] | Potency [3] | Potency [4] | Potency [5] | Potency [6] | Potency [7] | Potency [8] | Potency [9]

Oc1ccc(C2(c3ccc(O)cc3)CCCCC2)cc1
inactive: Potency [2] | Potency [4]
active: Potency [1] 36.8 µM | Potency [3] 57.9 µM

Clc1ccc(CSC(Cn2ccnc2)c2ccc(Cl)cc2Cl)cc1 (stereo not drawn)
inactive: Potency [2] | Potency [10] | Potency [4] | Potency [5] | Potency [11]
active: Potency [1] 26.8 µM | Potency [3] 15 µM | Potency [7] 29.8 µM

N#Cc1ccccc1N
inactive: Potency [1] | Potency [2] | Potency [3] | Potency [4] | Potency [5] | Potency [6] | Potency [12] | Potency [13] | Potency [7] | Potency [9] | Potency [11]

[Cl][Sn]([c]1ccccc1)([c]1ccccc1)[c]1ccccc1
active: Potency [1] 0.585 µM | Potency [2] 4.61 µM | Potency [3] 1.16 µM | Potency [4] 6.01 µM | Potency [5] 3.66 µM | Potency [6] 2.06 µM | Potency [12] 206 nM | Potency [7] 0.82 µM | Potency [8] 0.82 µM
inactive: activation [13] -23.6% [at 19 µM] | activation [9] -35.3% [at 19 µM]

CCOC(=O)CC(=O)CCl
inactive: Potency [1] | Potency [2] | Potency [10] | Potency [3] | Potency [4] | Potency [5] | Potency [6] | Potency [13] | Potency [7]

N#CSCSC#N
active: Potency [1] 17.8 µM and 17.2 µM | Potency [2] 27.9 µM and 30.3 µM | Potency [3] 62.5 µM and 60.5 µM | Potency [5] 44.2 µM and 48.1 µM | Potency [6] 27.9 µM and 27 µM | Potency [12] 19.8 µM and 24.1 µM | Potency [7] 55.7 µM and 53.9 µM
inactive: Potency [4] | Potency [13] | Potency [8] | Potency [9]

CN(CCCC(=O)c1cccnc1)N=O
inactive: Potency [1] | Potency [2] | Potency [3] | Potency [4] | Potency [5] | Potency [6] | Potency [12] | Potency [13] | Potency [7] | Potency [11]

Oc1ccc(C(c2ccc(O)cc2)(C(F)(F)F)C(F)(F)F)cc1
inactive: Potency [2] | Potency [4] | Potency [5] | Potency [6] | Potency [9]
active: Potency [1] 48.8 µM | Potency [3] 54.2 µM | Potency [13] 4.31 µM and 5.45 µM | Potency [8] 60.8 µM | Potency [11] 30.5 µM

Cc1cc(Cl)ccc1O[C@H](C)C(=O)O
inactive: Potency [1] | Potency [2] | Potency [3] | Potency [4] | Potency [5] | Potency [6] | Potency [13] | Potency [7]

O=C/C(Cl)=C(/Cl)C(=O)O
inactive: Potency [1] | Potency [2] | Potency [3] | Potency [4] | Potency [5] | Potency [6] | Potency [13] | Potency [7] | Potency [8] | Potency [9] | Potency [11]

ClCc1ccccc1CCl
inactive: Potency [1] | Potency [2] | Potency [3] | Potency [4] | Potency [5] | Potency [6] | Potency [12] | Potency [13] | Potency [7] | Potency [11]

[CH3][Hg][Cl]
inactive: Potency [14] | Potency [13] | Potency [11]
active: Potency [1] 6.15 µM | Potency [3] 60.9 µM | Potency [4] 5.62 µM | Potency [5] 24.3 µM | Potency [7] 38.5 µM

CC(=O)[O-].CC(=O)[O-].O.O.[Cd+2]
inactive: Potency [2]
active: Potency [1] 13.6 µM | Potency [3] 26.9 µM | Potency [5] 5.37 µM | Potency [6] 6.76 µM | Potency [7] 12 µM

C=CC(=O)OCC(COC(=O)C=C)(COC(=O)C=C)COC(=O)C=C
inactive: Potency [4] | Potency [13] | Potency [9]
active: Potency [1] 17.4 µM | Potency [14] 13.7 µM | Potency [10] 1.93 µM | Potency [3] 9.69 µM | Potency [5] 15.4 µM | Potency [6] 8.63 µM | Potency [7] 5.45 µM | Potency [8] 13.7 µM | Potency [11] 8.63 µM

CC(C)CC(C)Nc1ccc(Nc2ccccc2)cc1 (stereo not drawn)
inactive: Potency [14] | Potency [10] | Potency [9]
active: Potency [1] 54 µM | Potency [3] 60.1 µM | Potency [4] 39.3 µM | Potency [7] 67.4 µM | Potency [8] 60.1 µM

Clc1ccc(C(c2ccc(Cl)cc2)C(Cl)(Cl)Cl)cc1
active: Potency [1] 22 µM and 30.9 µM and 23.9 µM
17.4 µM (active) and inactive: Potency [8]
inactive: Potency [2] | Potency [3] | Potency [4] | Potency [5] | Potency [6] | Potency [7] | Potency [9]

CCCSP(=O)(OCC)SCCC
inactive: Potency [1] | Potency [14] | Potency [10] | outcome [15] | Potency [16] | Potency [3] | Potency [5] | Potency [6] | Potency [12] | Potency [7]
active: Potency [13] 25.2 µM

Cc1cc(N=Nc2ccccc2C)ccc1N
inactive: Potency [14] | Potency [12] | Potency [8]
active: Potency [1] 54.9 µM and 43.6 µM | Potency [10] 864 nM and 1.22 µM | Potency [3] 27.3 µM | Potency [4] 5.64 µM and 6.33 µM | Potency [5] 17.2 µM and 1.09 µM | Potency [6] 3.06 µM | Potency [13] 30.6 µM and 48.6 µM | Potency [7] 38.6 µM and 27.3 µM | Potency [9] 4.33 µM and 2.43 µM
